# Assay outcomes as filed in PubChem BioAssay.
# Most compounds without a hit are left out; they make up all but 4.1% or so of the library.
# Mac1 fbg enh – enhancers of CD11b/CD18 adhesion to fibrinogen, primary screen, K562 cells, luminescence | AID 1499, 2009 | Integrin beta-2 (Homo sapiens) + Integrin alpha-M (Homo sapiens), P05107+P11215 | actives 0.07% (n = 93,000) | activation, % at 10 µM | ATPlite luminescence;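 active means 10 µM primary screen giving 50% or more activity, confirmed by 40% or more on retest at that dose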
# PTK2B oligo ant – antagonists of Pyk2 self-association, primary screen, Q293 cells, FERM NanoBiT luminescence, HTS | Protein-tyrosine kinase 2-beta (Homo sapiens), Q14289 | active compounds read low | z-score (the deposit names both 25 µM and 10 µM) | actives 0.83% (n = 99,000) | AID 1347419, 2020;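 active means Z-score of -3 or lower, scaled per plate to the spread of control and sample wells; inactive means z-score above -3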;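 further: negative z-score means lost luminescence so less FERM oligomerization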
# Cav32 inh – Cav3.2 calcium influx blockers – cell-based, Fluo-4 calcium fluorescence, FDSS, MLSMR library, primary screen. actives 4% (n = 100,000). AID 449739, 2010. Cav3.2-expressing cells; active compounds read low. B-score at 10 µM;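 active means single-dose well whose peak fluorescence ratio is a statistical outlier from its plate by either plate-standardised score or position-corrected B-score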
# Target sequence (O95180 whole entry, looked up): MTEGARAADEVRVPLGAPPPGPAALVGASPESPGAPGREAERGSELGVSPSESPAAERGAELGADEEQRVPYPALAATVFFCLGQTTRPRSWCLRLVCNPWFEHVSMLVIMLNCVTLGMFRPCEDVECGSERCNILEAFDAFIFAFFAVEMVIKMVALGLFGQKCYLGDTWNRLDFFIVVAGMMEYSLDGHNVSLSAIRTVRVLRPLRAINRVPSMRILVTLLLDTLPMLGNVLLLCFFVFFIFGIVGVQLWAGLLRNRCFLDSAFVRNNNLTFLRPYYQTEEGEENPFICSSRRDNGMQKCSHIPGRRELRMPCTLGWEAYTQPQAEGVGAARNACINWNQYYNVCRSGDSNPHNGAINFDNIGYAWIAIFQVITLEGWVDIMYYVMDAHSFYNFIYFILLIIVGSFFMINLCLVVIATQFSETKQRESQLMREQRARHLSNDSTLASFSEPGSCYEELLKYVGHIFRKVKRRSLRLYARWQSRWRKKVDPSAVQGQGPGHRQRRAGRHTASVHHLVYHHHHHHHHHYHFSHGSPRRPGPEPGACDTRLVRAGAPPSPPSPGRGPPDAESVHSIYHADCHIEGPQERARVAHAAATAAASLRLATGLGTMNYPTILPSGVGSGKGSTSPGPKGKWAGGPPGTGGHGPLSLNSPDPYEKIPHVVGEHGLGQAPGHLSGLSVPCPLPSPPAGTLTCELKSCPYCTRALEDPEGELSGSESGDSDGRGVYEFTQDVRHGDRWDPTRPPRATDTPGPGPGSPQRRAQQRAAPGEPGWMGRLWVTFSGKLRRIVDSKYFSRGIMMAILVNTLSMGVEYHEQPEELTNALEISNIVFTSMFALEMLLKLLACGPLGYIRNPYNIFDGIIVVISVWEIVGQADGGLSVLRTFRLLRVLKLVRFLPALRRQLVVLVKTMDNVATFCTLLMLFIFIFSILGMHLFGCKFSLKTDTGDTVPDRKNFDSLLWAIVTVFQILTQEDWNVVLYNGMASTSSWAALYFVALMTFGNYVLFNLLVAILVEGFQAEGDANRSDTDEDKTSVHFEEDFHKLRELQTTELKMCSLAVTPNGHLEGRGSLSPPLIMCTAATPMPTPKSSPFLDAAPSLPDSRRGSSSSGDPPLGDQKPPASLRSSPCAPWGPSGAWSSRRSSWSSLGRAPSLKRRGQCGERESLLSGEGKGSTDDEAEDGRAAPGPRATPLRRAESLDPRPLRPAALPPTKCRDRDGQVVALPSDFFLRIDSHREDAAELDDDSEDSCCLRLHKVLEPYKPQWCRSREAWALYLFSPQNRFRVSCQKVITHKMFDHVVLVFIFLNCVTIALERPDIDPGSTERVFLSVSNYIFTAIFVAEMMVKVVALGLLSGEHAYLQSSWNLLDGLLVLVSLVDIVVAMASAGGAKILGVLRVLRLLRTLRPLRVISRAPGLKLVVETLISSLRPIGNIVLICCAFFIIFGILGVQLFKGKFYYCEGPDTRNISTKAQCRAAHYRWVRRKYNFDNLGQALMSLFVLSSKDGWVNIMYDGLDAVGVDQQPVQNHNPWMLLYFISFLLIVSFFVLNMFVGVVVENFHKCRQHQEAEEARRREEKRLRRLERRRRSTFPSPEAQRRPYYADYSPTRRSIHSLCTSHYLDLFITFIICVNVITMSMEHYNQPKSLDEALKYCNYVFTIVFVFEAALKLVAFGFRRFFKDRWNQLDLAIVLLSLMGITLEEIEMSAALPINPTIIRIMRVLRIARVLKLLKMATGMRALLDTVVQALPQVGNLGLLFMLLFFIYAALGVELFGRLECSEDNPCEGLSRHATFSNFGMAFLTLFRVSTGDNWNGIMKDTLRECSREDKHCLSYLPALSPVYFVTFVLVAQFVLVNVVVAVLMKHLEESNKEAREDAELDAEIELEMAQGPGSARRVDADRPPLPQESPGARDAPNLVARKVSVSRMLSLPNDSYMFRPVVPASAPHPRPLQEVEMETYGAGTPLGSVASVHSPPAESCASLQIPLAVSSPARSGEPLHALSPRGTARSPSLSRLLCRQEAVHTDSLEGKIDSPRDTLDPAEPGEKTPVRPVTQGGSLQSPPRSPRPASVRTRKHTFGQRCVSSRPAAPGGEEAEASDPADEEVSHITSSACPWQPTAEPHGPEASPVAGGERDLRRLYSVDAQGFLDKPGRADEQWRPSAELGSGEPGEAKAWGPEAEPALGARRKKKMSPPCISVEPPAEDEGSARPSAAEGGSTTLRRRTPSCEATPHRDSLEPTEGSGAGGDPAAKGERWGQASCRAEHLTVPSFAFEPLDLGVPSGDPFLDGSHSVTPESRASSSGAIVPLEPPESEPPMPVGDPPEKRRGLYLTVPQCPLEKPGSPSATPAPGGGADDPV
# MRP reversal – reversal of MRP1-mediated doxorubicin resistance, primary screen, H69AR cells, doxorubicin co-treatment; H69AR cells + 2 uM doxorubicin, CellTiter-Glo, 72 h; differential viability (reversal), % at 10 µM; actives 0.04% (n = 85,000); AID 602, 2007;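 active means viability drop by adding the cancer drug above about 55%, with treated viability meeting a 40% cutoff, limit read from the data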;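 further: larger differential means the compound sensitizes cells more to doxorubicin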
# MRP-1 activ – H69AR viability gain despite doxorubicin, primary screen, MRP-1 activator project, H69AR cells, CellTiter-Glo | viability increase, % at 10 µM | AID 799, 2007 | actives 0.61% (n = 140,000) | viability rescue;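 active means viability gain under doxorubicin at or above a set limit, the compound median plus 3 SD, cut at about 4.7% in these data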;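 further: MRP-1 overexpressing cells given doxorubicin 25 µM after compound pretreatment; 18-22 h compound pretreatment then 72 h with doxorubicin before readout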
# CD11b adhes inh – inhibitors of CD11b/CD18 adhesion to fibrinogen, primary screen, K562 cells, luminescence. Integrin beta-2 (Homo sapiens) + Integrin alpha-M (Homo sapiens), P05107+P11215. ATPlite luminescence; Mn2+ added to activate the integrin. inhibition, % at 10 µM. actives 0.54% (n = 93,000). AID 1497, 2009;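 active means primary inhibition of 50% or more at 10 µM, then 40% or more on retest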
# A number is an active result; – = inactive; · = no result shown.
SMILES,Mac1 fbg enh,PTK2B oligo ant,Cav32 inh,MRP reversal,MRP-1 activ,CD11b adhes inh
Cc1cccc(C(C)Nc2ccc([N+](=O)[O-])cn2)c1 (stereo unspecified),·,–,-4.3,·,–,·
COc1ccc(N2CCN(C(=O)CN(Cc3ccccc3)S(C)(=O)=O)CC2)cc1,–,–,–,–,–,–
COC(=O)c1ccc(NC(=S)NCCc2ccccc2C)cc1,–,·,·,·,–,–
NC(=O)CSc1nc2ccccc2n1Cc1ccccc1F,–,–,–,–,–,–
Cc1ccc([N+](=O)[O-])cc1NC(=O)CCSc1ccc(Cl)cc1,–,–,–,·,–,–
CC(C)(C)OC(=O)NCCCCCc1nnc(SCC(=O)Nc2cccc(Cl)c2)o1,–,–,-7.3,–,–,–
CCOc1cc(CNc2ccccc2)cc(Br)c1OCC(=O)NC(C)(C)C,–,–,-5.08,·,–,–
Cc1cc(C)nc(NS(=O)(=O)c2ccc(NC(=O)C3(c4ccc([N+](=O)[O-])cc4)CCCC3)cc2)n1,–,·,·,·,–,–
Cc1cc(C)cc(N(CC(=O)N2CCn3c2nc2ccccc23)S(=O)(=O)c2c(C)noc2C)c1,–,·,-5.63,–,–,–
CCOC(=O)c1c(-c2ccc(OC)cc2)csc1NC(=O)CSc1ccccc1,–,–,-4.8,·,–,–
O=C(Nc1cccc(-c2cnc3ccccc3n2)c1)c1cccc(NC(=O)c2ccco2)c1,–,-4.4,–,–,–,–
Cc1onc(-c2ccccc2Cl)c1C(=O)Nc1nnc(-c2ccc(Br)cc2)s1,–,·,–,–,7.2,–
N#C/C(=C\c1ccc(O)c(O)c1)S(=O)(=O)c1ccccc1,–,–,–,·,–,81.8
CN(C)S(=O)(=O)N(CC(=O)Nc1ccc(F)c(F)c1)c1ccccc1,–,–,–,–,–,–
Cc1ccc(N(C)C(=O)c2ccc3c(Cl)c4c(nc3c2)CCC4)cc1C,·,·,-5.53,·,–,·
CCCCCCCC1CC(CSC(=N)N)OC1=O (stereo unspecified),–,–,–,–,–,–
COc1cc(C(=O)ON=C2C(C)=CC(=O)C=C2C)cc(OC)c1OC,–,–,–,·,–,–
Cc1nc(N2CCN(C(=O)COc3ccccc3)CC2)c2c(C)c(C)sc2n1,–,–,-4,–,–,–
CCCN1CCC(N2CCN(c3cccc(C(F)(F)F)c3)CC2)CC1,–,–,–,–,–,–
CC(C)CCNC(=O)C(c1ccc(O)cc1)N(Cc1cccs1)C(=O)C1COc2ccccc2O1 (stereo unspecified),·,·,·,·,–,·
CCOC(=O)c1c(-c2ccc(-c3ccccc3)cc2)csc1NC(=O)C1C2CCC(O2)C1C(=O)O (stereo unspecified),·,–,-4.6,·,–,·
O=C(Nc1ccc(S(=O)(=O)N2CCc3ccccc3C2)cc1)C1CCCO1 (stereo unspecified),–,–,-3.9,–,–,–
CCCCCCc1cc2cc(S(=O)(=O)c3ccc(F)cc3)c(=O)oc2cc1O,–,·,·,·,–,–
CCSc1nnc(C)c2ccccc12,–,–,–,·,–,–
C=CCSC1=NC(=O)/C(=C/c2cccs2)S1,·,·,·,·,8.8,·
SMILES,Mac1 fbg enh,PTK2B oligo ant,Cav32 inh,MRP reversal,MRP-1 activ,CD11b adhes inh
COc1ccc(CCNC(=O)c2nnc(Cc3ccc(Cl)cc3)o2)cc1OC,–,·,-3.56,–,–,–
Cc1ccc(S(=O)(=O)Cn2nnnc2C(c2ccccn2)N2CCN(c3ccccc3)CC2)cc1 (stereo unspecified),–,–,–,·,–,–
Cc1cccc(S(=O)(=O)C(C#N)c2nc3ccccc3nc2N2CC(C)OC(C)C2)c1 (stereo unspecified),–,–,–,–,–,94.6
COc1ccccc1NC(=O)c1ccc(NS(=O)(=O)c2ccc(F)c(Cl)c2)cc1,·,·,·,·,–,·
N#C/C(C(=O)NCc1ccco1)=C1/SC(Cc2ccc(Cl)cc2)C(=O)N1c1ccccc1 (stereo unspecified),·,–,·,–,–,·
Cc1ccc(-c2noc(CSc3nnc(-c4ccncc4)n3-c3ccc(C)cc3)n2)cc1,·,–,–,–,–,·
Cc1csc(NC(=O)c2sc3nc(-c4cccs4)ccc3c2N)n1,–,·,-5.4,–,–,–
COc1ccccc1OCC(=O)N(Cc1nc(-c2ccccc2)no1)C1CCCCC1,–,–,-8.13,–,–,–
COc1ccc(NC(=O)C(c2ccc(C)cc2)N(C)C(=O)CC2NC(=O)NC2=O)cc1 (stereo unspecified),·,·,·,·,–,·
CCNc1nc(NC(C)C)nc(N(C#N)Cc2ccccc2)n1,–,–,·,–,–,–
O=C(CSc1nnnn1-c1ccccc1)Nc1ccc(N2CCOCC2)c(Cl)c1,–,–,–,–,–,–
CCOc1ccc(-n2c(-c3ccccc3)c[n+]3c2CCCCC3)cc1,–,·,·,·,–,80
CCOC(=O)CN1C(=O)Nc2ccc(Br)cc2C1c1ccccc1 (stereo unspecified),·,–,–,–,–,·
S=C(c1ccc(-c2ccccc2Cl)o1)N1CCCCC1,·,·,·,·,5.3,·
CC12CCC(c3nnc(SCc4ccc(Cl)cc4)nc31)C2(C)C (stereo unspecified),·,–,–,–,5.7,·
Cc1cccc(N2CCN(c3cccc(C)c3)C2c2cccnc2)c1,–,–,-4.8,–,–,–
CCCc1cc(C(=O)Cc2ccc(C(=O)OCC)o2)c(O)cc1O,–,–,-4.1,–,–,–
CCCC1C(C(=O)OCC)=C(C)NC(C)=C1C(=O)OCC,–,-3.07,·,–,–,–
COc1ccc(NC(=S)NC(NC(=O)/C=C/c2ccccc2)C(Cl)(Cl)Cl)cc1 (stereo unspecified),·,–,–,·,–,·
COc1cccc(CNS(=O)(=O)c2cn(C)cn2)c1,–,–,·,–,–,–
CC(=O)Oc1ccc2ccccc2c1C(NC(=O)Cc1ccccc1)c1ccccc1 (stereo unspecified),–,-4,–,·,–,–
COc1cccc(/C=N/NC(=O)CSc2ccccc2C)c1O,·,·,·,·,–,·
Cc1cc(C)n(-c2cc(N3CCN(S(=O)(=O)c4ccc5ccccc5c4)CC3)ccc2[N+](=O)[O-])n1,·,–,·,·,–,·
O=C(CSc1nnc(-c2ccncc2)n1CCc1ccccc1)NCc1ccccc1,·,–,–,–,–,·
COc1ccc(Nc2ncc(C(=O)N3CCN(Cc4ccccc4)CC3)c3ccccc23)cc1,·,-3.5,–,–,–,·
COc1ccc2c(c1)CCc1sc(NC(=O)c3ccc(C)cc3)nc1-2,–,–,–,–,4.9,–
O=C(Nc1ccc(-c2nc3cccnc3s2)cc1)c1ccc(Br)o1,–,·,–,–,–,–
Cc1ccccc1N1CCN(c2ncnc3c2cnn3Cc2ccc(Cl)cc2)CC1,–,–,-4.6,–,–,–
O=C(NCC1CCCO1)c1cccnc1Nc1ccccc1F (stereo unspecified),–,–,–,–,–,–
O=C(Cc1ccc(F)cc1)c1ccc(O)cc1O,–,–,–,–,–,–
